This is a sample that favours compounds with a hit; in the whole collection about 3.6% have one here.
Sm TGR inh: qHTS Assay for the Inhibitors of Schistosoma Mansoni Peroxiredoxins. purified TGR, DTNB reduction, TNB absorbance 405 nm. 3% of 360,000 active. Potency, µM (doses to about 114 µM), usual class: inhibitors; also: nearly all actives have a fitted effect of over 60% in size
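Kinetic colorimetric format: TGR-catalysed, NADPH-driven DTNB reduction monitored via TNB absorbance. Enzyme dispensed at 20 nM; compound exposure 15 min at room temperature before reaction start.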
FBPA Giardia inh: qHTS Assay for Inhibitors of Fructose-1,6-bisphosphate Aldolase from Giardia Lamblia. purified Giardia FBPA. Potency, µM (top dose mostly 59.6 µM), most hits filed as inhibitors. 0.71% of 290,000 active; also: nearly all actives have a fitted effect of over 55% in size
Target sequence (A8B2U2 whole entry, looked up): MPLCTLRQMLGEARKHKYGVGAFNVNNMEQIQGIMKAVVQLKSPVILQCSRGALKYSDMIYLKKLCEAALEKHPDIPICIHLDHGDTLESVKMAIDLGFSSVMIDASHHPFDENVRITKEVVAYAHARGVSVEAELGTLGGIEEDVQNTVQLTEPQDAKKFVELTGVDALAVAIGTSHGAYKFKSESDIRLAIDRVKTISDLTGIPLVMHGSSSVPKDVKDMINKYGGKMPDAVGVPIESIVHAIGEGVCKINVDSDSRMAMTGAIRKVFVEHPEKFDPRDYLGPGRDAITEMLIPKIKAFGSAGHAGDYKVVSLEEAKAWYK
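40 nM FBPA preincubated 10 min at RT with compound (up to 57.5 uM final), then substrate plus GAPDH/TPI/NAD/arsenate coupling and diaphorase/resazurin added. Fluorescence read after 20 min at RT, 525/598 nm.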
AmpC inh no detg: qHTS Inhibitors of AmpC Beta-Lactamase (assay without detergent); P00811; AmpC nitrocefin hydrolysis, absorbance 480 nm, 0.0001% Triton; Potency, µM (doses to about 57.1 µM), usual class: inhibitors; 0.52% of 330,000 active; AID 485341, 2010; also: nearly all actives have a fitted effect of over 20% in size
Target sequence (P00811 whole entry, looked up): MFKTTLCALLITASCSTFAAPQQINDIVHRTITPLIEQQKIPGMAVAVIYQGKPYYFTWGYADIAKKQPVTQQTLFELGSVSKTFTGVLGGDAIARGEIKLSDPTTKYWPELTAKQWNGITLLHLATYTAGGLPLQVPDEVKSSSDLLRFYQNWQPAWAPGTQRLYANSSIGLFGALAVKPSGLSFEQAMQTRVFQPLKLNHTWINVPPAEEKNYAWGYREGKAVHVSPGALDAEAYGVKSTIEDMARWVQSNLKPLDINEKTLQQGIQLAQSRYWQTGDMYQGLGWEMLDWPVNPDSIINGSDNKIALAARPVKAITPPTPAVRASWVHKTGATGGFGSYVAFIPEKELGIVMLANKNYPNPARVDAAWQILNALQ
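AmpC (5.3 nM in the dispensed reagent) in 20 mM phosphate pH 7.0 with 0.01% (detergent screen) or 0.0001% Triton X-100 was preincubated with compounds for 15 min at room temperature. Nitrocefin was then added from an 800 uM solution, and hydrolysis was followed at 480 nm.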
AmpC inh detg: qHTS Inhibitors of AmpC Beta-Lactamase (assay with detergent). P00811. AmpC hydrolysis of nitrocefin, absorbance 480 nm, 0.01% Triton. Potency, µM (top dose mostly 114 µM), hits mostly inhibitors. 0.041% of 370,000 active. AID 485294, 2010; also: nearly all actives have a fitted effect of over 25% in size
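20 mM phosphate pH 7.0 + 0.01% (detergent screen) or 0.0001% Triton X-100; 5.3 nM AmpC reagent; cpd preinc 15 min RT; nitrocefin (800 uM stock) to start; A480 q20 s × 4 min; Activity was normalised to no-enzyme and no-compound control wells.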
Numbers stand for hits; – = inactive; ? = inconclusive; · = not tested or not shown; [ ] = dose if it differs, or a comment. Calls follow the shape of the dose curve; as a rule, active = well fitted curve in the direction sought with a large enough effect; inconclusive = small, poorly fitted or top-dose-only effect, or another doubt; inactive = no such curve, though single readings can be large; an effect the other way counts as inactive or inconclusive.

SMILES	Sm TGR inh	FBPA Giardia inh	AmpC inh no detg	AmpC inh detg
Cc1ccc(C(=O)OC2=C(C(=O)c3ccccc3)N(C)S(=O)(=O)c3ccccc32)cc1	–	·	·	–
CCOc1cc(C2C3=C(CC(C)(C)CC3=O)N(C)C3=C2C(=O)CC(C)(C)C3)ccc1O	?	–	–	?
CCOP(=O)(OCC)C(NC(=O)c1ccccc1)C(Cl)(Cl)Cl (stereo not given)	–	–	–	–
COc1ccc(OC)c(C(C)NC(=O)Cn2c(=O)cc(C)c3c(C)nn(-c4ccc(C)cc4)c32)c1 (stereo not given)	–	·	·	–
CCCCC(O)(CCCC)C(=O)NN(C(=O)OCC)c1ccccc1	–	–	–	–
COc1ccc(CCNC(=O)CCc2c(C)c3cc4c(C)coc4c(C)c3oc2=O)cc1OC	–	·	·	?
C/C(CCc1ccccc1)=N\NC(=S)NCCc1ccccc1	–	–	–	–
CC1CCc2c(sc3nc(-c4cc5cc(Br)ccc5oc4=O)[nH]c(=O)c23)C1 (stereo not given)	–	·	·	–
CC(C)Cn1c(N)c(C(=O)CSc2ncccn2)c(=O)n(C)c1=O	–	·	–	–
CS(=O)(=O)N1CCC(C(=O)Nc2cccc(Br)c2)CC1	–	–	–	–
CCC(=O)Nc1ccc(NC(=S)NC(=O)/C=C/c2ccco2)cc1	28.2µM	–	–	–
c1ccc(-c2cnc(CSc3ncnc4sccc34)o2)cc1	10µM	–	–	–
COc1ccc(NC(=S)NC(=O)c2ccc(Br)o2)cc1	8.91µM	–	–[2.29 µM]	–
Cc1onc(-c2ccccc2)c1C(=O)NC(=S)NNC(=O)c1cc(-c2ccc(F)cc2)n[nH]1	–	–	2µM	–
Cc1ccc(-n2cc(C(=O)Oc3ccc(F)cc3)c3ccccc3c2=O)cc1	35.5µM	·	·	–
CNc1sc(C(=O)c2ccc(F)cc2)c(N)c1-c1nc2ccccc2s1	39.8µM	–	–	?
CC(C)Oc1cccc(C(=O)NC(=S)Nc2ccc(Cl)c(C(=O)O)c2)c1	39.8µM	–	–	–
CC(C(=O)N(C)C1CCS(=O)(=O)C1)N1C(=O)/C(=C/c2ccco2)SC1=S (stereo not given)	25.1µM	–	–	–
O=C1CCC(C(=O)N2CCCCCC2)CN1Cc1cccc(C(F)(F)F)c1 (stereo not given)	–	–	–	–
COC(=O)CC1C(=O)NCCN1C(=O)c1sc2ccccc2c1Cl (stereo not given)	–	–	–	–
N#CC1=C(N)Oc2cc(O)c(Cl)cc2C1c1ccccc1F (stereo not given)	44.7µM	–	–	–
COc1cc(C(=O)Nc2c(C)cc(C)cc2C)c(Br)c(OC)c1OC	–	–	–	–
N#CC1=C(N)Oc2ccc3ccccc3c2C1c1cccnc1 (stereo not given)	39.8µM	–	–	–
CC(=O)[C@@H]1[C@@H]2C(=O)N(Cc3ccccc3)C(=O)[C@@H]2C2c3ccccc3C=CN21 (stereo not given in full)	44.7µM	?	–	–
Cc1cc(C(=O)NNC(=O)/C=C/c2ccco2)c(C)o1	2.82µM	·	–	?
SMILES	Sm TGR inh	FBPA Giardia inh	AmpC inh no detg	AmpC inh detg
COc1ccc(NC(=S)NC(=O)/C=C/c2ccco2)cc1	10µM	–	15.8µM	–
COc1ccc(C(=O)NC(=S)Nc2ccc(Cl)c(C(=O)O)c2)cc1	39.8µM	–	–	–
CC(C)OC(=O)c1cc2c(=O)[nH]c(C(Cl)(Cl)Cl)nc2o1	28.2µM	–	–	–
CCc1nc(N2CCN(C(=O)c3ccco3)CC2)c2c3c(sc2n1)CCCC3	56µM	–	–	–
Cc1cccc2sc(NNC(=O)c3cc(=O)c4ccccc4o3)nc12	–	–	–	–
Cn1c(SCc2ccccn2)nnc1-c1ccccc1	–	–	–	–
O=C(CN1C(=O)/C(=C/c2ccco2)SC1=S)Nc1ccc(C(=O)O)c(O)c1	14.1µM	·	–	–
COCc1nnc(NC(=O)CCS(=O)(=O)c2ccccc2)s1	–	–	–	–
CC1(C)CC(=O)C(C(c2ccc(Br)cc2)C2C(=O)CC(C)(C)CC2=O)C(=O)C1	18µM	–	–	–
Cc1cc(Cl)ccc1NS(=O)(=O)c1cc2[nH]c(=O)c(=O)[nH]c2cc1C	–	·	·	–
CCOC(=O)N1CCN(C(=O)c2cccc(N3C(=O)NC4CC3(C)Oc3ccc(Cl)cc34)c2)CC1 (stereo not given)	–	·	–	–
CSc1nc(NNC=O)cc(Oc2ccc(NC(C)=O)cc2)n1	–	–	–	–
Cc1ccc(N2CC(NC(=O)/C=C\c3ccc4c(c3)OCO4)CC2=O)cc1 (stereo not given)	–	·	·	–
O=[N+]([O-])c1ccc(Nc2ccccc2)c2nonc12	?	–	–	–
O=C(/C=C/c1ccc(Cl)cc1)NC(=S)Nc1ccc(C(=O)O)cc1	10µM	–	–	–
O=C(C#Cc1ccccc1)c1ccco1	0.891µM	–	–	?
C/C(=N\NS(=O)(=O)c1ccc(Cl)c([N+](=O)[O-])c1)c1ccc(C)o1	6.3µM	–	–	–
CN(C)c1ncnc2ccc(-c3ccccc3C#N)cc12	·	–	·	·
COc1ccc(-n2c(-c3ccc(C)cc3)cc3c2CC(C)(C)CC3=O)cc1Cl	–	·	·	–
CC1(C)CC(=O)C(C(c2ccc(F)cc2)C2C(=O)CC(C)(C)CC2=O)C(=O)C1	45µM	–	–	–
CCN1C(C(=O)c2ccccc2)=C(OC(=O)C(C)C)c2ccccc2S1(=O)=O	–	·	·	–
CCn1nnnc1NCc1ccc(Cl)cc1	–	–	–	–
CC(C)OC(=O)c1ccc(S(N)(=O)=O)o1	–	–	–	–
COc1ccc(NC2CCN(C3CC(=O)N(c4ccc(F)c(Cl)c4)C3=O)CC2)cc1 (stereo not given)	11.2µM	–	–	–
CC(=O)Cc1nsc(NC(=O)c2ccco2)n1	44.7µM	–	–	–
SMILES	Sm TGR inh	FBPA Giardia inh	AmpC inh no detg	AmpC inh detg
CC(=C\c1ccco1)/C=C1/SC(=S)N(CC(=O)O)C1=O	39.8µM	–	–	–
COc1cccc(O)c1O	·	17.7µM	·	·
Cc1cccc(OCCOCCSc2ncccn2)c1	–	–	–	–
O=[N+]([O-])c1cc([N+](=O)[O-])c2cc3ccccc3nc2c1	3.55µM	–	–	–
Nc1ccc(-c2c3ccc(=O)cc-3oc3cc(O)ccc23)cc1C(=O)O	?	–	–	?
O=[N+]([O-])c1ccc(NC(=S)NCCc2ccc(Cl)cc2)cc1	?	–	0.141µM	–
C#CCOCCOCCOCCNc1nc(N2CCN(C(=O)[C@H]([C@@H](C)CC)n3cc([C@@H](N)CO)nn3)CC2)nc(N2CCN(C(=O)[C@H]([C@@H](C)CC)n3cc([C@@H](N)CC(C)C)nn3)CC2)n1	35µM	–	–	–
CSc1nnc(C)c(=O)n1COC(=O)c1ccc([N+](=O)[O-])cc1	?	–	–	–
Cc1cc(C)cc(NS(=O)(=O)c2ccc3[nH]cc(C(=O)NCc4ccco4)c(=O)c3c2)c1	39.8µM	–	15.8µM	–
O=C(O)CN1C(=O)C(=O)N(Cc2ccccc2F)C1=O	–	–	–	–

Source: PubChem
